In the library only some 3.2% were active in any assay of this set; here they are far more common.
Tau fil binding – binders of human tau filaments | P10636 | recombinant tau filaments, thioflavin S fluorescence, 15 h; filaments grown with octadecylsulfate alongside compound | Potency, µM (titrated, usually from 57.1 µM), for inactives: at the highest dose activity change, negative = inhibition | actives 2% (n = 71,000) | AID 596;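 also: potency is read from the fitted curve at half-maximal effect; % is scaled to controls: 0 for no effect and ±100 for the full control effect; actives lower thioflavin S fluorescence by blocking filaments or displacing dye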
Target sequence (P10636 whole entry, looked up): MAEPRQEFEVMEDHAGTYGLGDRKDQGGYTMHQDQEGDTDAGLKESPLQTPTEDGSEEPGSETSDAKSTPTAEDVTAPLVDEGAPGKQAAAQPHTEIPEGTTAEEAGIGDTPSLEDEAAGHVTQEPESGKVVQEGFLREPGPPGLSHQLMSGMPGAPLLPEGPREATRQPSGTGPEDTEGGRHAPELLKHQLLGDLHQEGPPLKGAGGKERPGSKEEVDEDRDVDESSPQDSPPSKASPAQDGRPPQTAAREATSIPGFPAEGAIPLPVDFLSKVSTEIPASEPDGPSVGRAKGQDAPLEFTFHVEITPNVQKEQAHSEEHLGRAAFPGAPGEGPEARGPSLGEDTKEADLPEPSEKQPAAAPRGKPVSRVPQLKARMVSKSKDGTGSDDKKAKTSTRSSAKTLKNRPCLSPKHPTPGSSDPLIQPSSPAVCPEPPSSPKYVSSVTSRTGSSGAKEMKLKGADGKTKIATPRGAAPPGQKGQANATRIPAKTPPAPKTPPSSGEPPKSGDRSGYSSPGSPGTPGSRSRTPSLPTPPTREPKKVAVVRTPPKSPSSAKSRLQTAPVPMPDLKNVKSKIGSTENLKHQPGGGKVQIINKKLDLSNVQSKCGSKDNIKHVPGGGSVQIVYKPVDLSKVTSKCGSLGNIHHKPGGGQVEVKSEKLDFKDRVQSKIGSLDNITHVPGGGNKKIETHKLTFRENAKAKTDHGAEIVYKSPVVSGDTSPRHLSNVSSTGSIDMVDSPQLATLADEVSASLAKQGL
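ThS-based fibril read: tau 1 uM final, inducer ODS 30 uM final, 37 C for 15 h, ex 450/em 510 nm.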
DNA Pol III inh – blocks replication by bacterial DNA polymerase III holoenzyme; Potency, µM (titrated, usually from 57.1 µM), without a hit: at the top dose activity change, negative = inhibition; AID 603; actives 0.25% (n = 71,000); reconstituted DNA polymerase III holoenzyme replication, biochemical; also: potency is read from the fitted curve at half-maximal effect; % is scaled to controls: 0 for no effect and ±100 for the full control effect
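Reconstituted *E. coli* holoenzyme (0.35 nM Pol III, 1 nM beta, 154 nM SSB, 2 nM primase) was preincubated with compound for 15 min at RT. Synthesis on 1.4 nM ssM13Gori ran 35 min, then was stopped with PicoGreen/EDTA and read as dsDNA fluorescence.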
p53ts 32C kill – kills p53ts cells at the permissive temperature. H1299-p53A138V at 32C, ATP luminescence viability, 24 h. Potency, µM (doses to about 46.1 µM), inactives show at the highest dose activity change, negative = cytotoxicity, hits mostly cytotoxic. actives 0.93% (n = 130,000). AID 924;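 also: potency is read from the fitted curve at half-maximal effect; 0% = DMSO and -100% = full killing by reference compound; nearly all actives have a fitted effect of over 55% in size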
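H1299-p53 A138V cells (temperature-sensitive p53) exposed 24 h to up to 46 uM compound at 32C, where p53 is wild-type in conformation. Viability read as ATP luminescence and normalised to DMSO and 100 uM tamoxifen. AC50 fitted with the Hill equation.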
YjeE inh – displaces an ADP probe from E. coli YjeE (TsaE). AID 605. purified YjeE enzyme, qHTS inhibition assay. P0AF67. Potency, µM. actives 0.05% (n = 71,000)
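Fluorescence polarization of a BODIPY Texas Red–ADP probe (2 uM) bound to purified YjeE (10 uM) was read after 15 min room-temperature incubation with compounds. Loss of polarization marks inhibitors; ADP serves as titrated control.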
p53ts 39C tox – p53ts cell cytotoxicity, nonpermissive temperature; AID 902; Potency, µM (titrated, usually from 46.1 µM), inactives show at the top dose activity change, negative = cell killing, most hits filed as cytotoxic; H1299-p53A138V viability at 39C, ATP luminescence, 24 h; actives 1.5% (n = 130,000); also: potency is read from the fitted curve at half-maximal effect; % is scaled to controls: 0 for no effect and ±100 for the full control effect; nearly all actives have a fitted effect of over 55% in size
ERK AVP block – inhibitors of vasopressin-stimulated ERK signaling pathway; HEK293-V1b, vasopressin-stimulated pERK AlphaScreen; Potency, µM (highest dose often 57.5 µM), for the others: at the top dose activity, negative = inhibition, usual class: inhibitors; actives 0.99% (n = 72,000); AID 995; also: potency is read from the fitted curve at half-maximal effect; % is scaled to controls: 0 for no effect and ±100 for the full control effect; nearly all actives have a fitted effect of over 55% in size
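V1b-HEK293 cells; cpd 30 min 37C; 25 nM vasopressin 5 min; lyse 10 min; AlphaScreen beads 5 hr RT. Normalized to DMSO basal and 25 nM vasopressin; AC50 by Hill fit.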
Active calls of the source: *; i = inactive; ? = inconclusive; . = no result given; ! = not confirmed by another sample; [ ] = dose if it differs, or a comment. Calls follow the shape of the dose curve; as a rule, active = well fitted curve in the direction sought with a large enough effect; inconclusive = small, poorly fitted or top-dose-only effect, or another doubt; inactive = no such curve, though single readings can be large; an effect the other way counts as inactive or inconclusive.

SMILES | Tau fil binding | DNA Pol III inh | p53ts 32C kill | YjeE inh | p53ts 39C tox | ERK AVP block
C[C@]12Cc3cn4c(nc3C=C1CC[C@H]1[C@@H]2CC[C@@]2(C)[C@H]1CC[C@@]2(O)C#N)nc1ccccc14 | 11.3% | 1.2% | ? | i | 14.1% | -3.9%
CC1=C(O)C(=O)[C@H]2O[C@@H]2C1=O | ? | -7.7% | 15.8µM* | i | ? | 46.7%
Cc1ccc(Cl)cc1Nc1nn2c(=O)c3ccc(C(=O)NCc4cccs4)cc3nc2s1 | . | . | 12.6µM* | . | 15.8µM* | .
CC[C@@]1(O)CC(O)c2c(cc3c(c2O)C(=O)c2c(O)ccc(O)c2C3=O)C1C(=O)OC (stereo partly drawn) | . | . | ? | . | 12.6µM* | ?
N=C(N)c1c(O)n(C2CCCCC2)c(=O)n(C2CCCCC2)c1=O | 15.8µM* | -4.6% | -21.7% | i | -20.0% | 48.9%
CCN1C[C@@]2(COC)[C@H](O)C[C@H](OC)[C@@]34[C@@H]5C[C@@]6(O)[C@H](OC(=O)c7ccccc7)[C@H]5[C@@](OC(C)=O)([C@H]([C@@H](OC)[C@H]23)[C@H]14)[C@H](O)[C@@H]6OC | -6.2% | 6.2% | . | i | . | .
O=C(O)[C@@H](O)[C@@H](O)[C@@H]1[O][Sb][O][C@@H]1CO | 2.8%[11.4 µM] | -14.6%[11.4 µM] | 6.1%[9.22 µM] | i | 6.5%[9.22 µM] | -0.3%[11.5 µM]
O=C1C=C2C(=CCOC2O)O1 (stereo not drawn) | . | . | . | . | . | 31.6µM*
COc1cccc(NC(=O)c2ccc3c(=O)n4nc(Nc5ccccc5OC)sc4nc3c2)c1 | . | . | -9.8% | . | ? | .
NC(=NCCC[C@@H](N)C(=O)O)N[N+](=O)[O-] | 1.0% | -7.2% | . | i | . | .
C=C(C)CN1CC[C@@]23c4c5ccc(O)c4O[C@H]2c2[nH]c4ccccc4c2C[C@]3(O)[C@@H]1C5 | ? | -2.3% | ? | i | 31.6µM* | 2.4%
CC(C)[C@@]1(NC(=O)[C@@H]2C[C@H]3c4cccc5[nH]cc(c45)C[C@@H]3N(C)C2)O[C@@]2(O)[C@H]3CCCN3C(=O)[C@@H](Cc3ccccc3)N2C1=O | 226.0% | 17.8% | . | i | . | .
OC[C@H]1CCCN2CCCC[C@@H]12 | ? | -3.6% | . | i | . | .
c1ccc(CCCN2CCN(CCOC(c3ccccc3)c3ccccc3)CC2)cc1 | -6.5% | -2.0% | ? | i | 31.6µM* | ?
O=C1C2CC=CCC2C(=O)N1SC(Cl)(Cl)Cl (stereo not drawn) | 4.3% | 39.8µM*! | -9.6%[1.84 µM] | i | 108.4% | 15.8µM*
Nc1c(C(=O)NCCN2CCOCC2)c2nc3ccccc3nc2n1Cc1ccco1 | i | -13.9% | 13.1% | i | 11.5% | 15.8µM*
CN(C)c1ccc(N=Nc2ccccc2)cc1 | 15.8µM* | 0.9% | 2.2%[1.84 µM] | i | -24.3% | ?
CC(=O)c1cccc(NC(=O)c2cc3c(s2)-c2c(C)cccc2OC3)c1 | . | . | 10µM* | . | 5.01µM* | .
O=C1C[C@H]2OCCC=C3CN4CC[C@@]56c7ccccc7N1[C@@H]5[C@H]2[C@H]3C[C@@H]46 | -28.3% | -6.1% | . | i | . | .
CC[C@@]12CCCN3CC[C@@]4(c5ccc(OC)c(O)c5N(C(C)=O)[C@H]4CC1)[C@H]32 | 31.8% | -6.3% | . | i | . | .
C=CCN1CC[C@@]23c4c5ccc(O)c4O[C@H]2/C(=N\N=C2/CC[C@@]4(O)[C@H]6Cc7ccc(O)c8c7[C@@]4(CCN6CC=C)[C@@H]2O8)CC[C@]3(O)[C@@H]1C5 | ? | -5.1% | ? | i | ? | 23.7%
COC1=C[C@H]2[C@@H]3Cc4ccc(OC)c(O)c4[C@@]2(CCN3C)CC1=O | ? | -6.6% | . | i | . | .
CN(c1ccccc1)S(=O)(=O)c1cccc(C(=O)N2CCN(c3ccccn3)CC2)c1 | 13.7% | -3.1% | 0.6% | i | -10.4% | 25.1µM*
CCCCn1c(N)c(C(=O)NCCN2CCOCC2)c2nc3ccccc3nc21 | 6.7% | -5.6% | 3.8% | i | -1.0% | -14.8%
O=C(O)C1=CCCN(CCOC(c2ccc(C(F)(F)F)cc2)c2ccc(C(F)(F)F)cc2)C1 | ? | -3.4% | 12.5% | i | -19.1% | -2.5%
SMILES | Tau fil binding | DNA Pol III inh | p53ts 32C kill | YjeE inh | p53ts 39C tox | ERK AVP block
O=C(CSc1oc(-c2ccccc2)nc1S(=O)(=O)c1ccc(Cl)cc1)Nc1ccc(F)cc1 | . | . | ? | . | 12.6µM* | .
CN1CCN(c2ccc(N)c(N3CCN(C)CC3)c2)CC1 | 20µM* | -17.6% | -7.9% | i | 0.3% | ?
O=C(O)[C@H]1[C@H](C(=O)O)[C@H]2CC[C@@H]1O2 | -5.5% | -1.6% | 30.7% | i | 18.2% | 10.3%
CCn1cnc2c(Nc3cccc(Cl)c3)nc(N[C@@H]3CCCC[C@H]3N)nc21 | 19.7% | -7.2% | 10µM* | i | 12.6µM* | 38.2%
CN1CCc2cc3c(cc2[C@@H]1[C@H]1OC(=O)c2c1ccc1c2OCO1)OCO3 | ? | -4.3% | . | i | . | .
Cc1cc2c(C(C)C)c(O)c(O)c(C=O)c2c(O)c1-c1c(C)cc2c(C(C)C)c(O)c(O)c(C=O)c2c1O | 1µM* | -13.5% | 20µM*! | 100µM*! | 20µM* | 25.1µM*!
CCC(=NCCO)c1c(O)n(C2CCCCC2)c(=O)[nH]c1=O | -12.8% | -3.3% | 3.6% | i | 1.0% | -10.0%
C[C@H]1C(=O)O[C@H]2CCN3CC=C(COC(=O)[C@](C)(O)[C@@]1(C)O)[C@H]23 | 0.1% | 3.7% | . | i | . | .
C=CCN1C[C@@H](C)N([C@H](c2ccc(C(=O)N(CC)CC)cc2)c2cccc(OC)c2)C[C@H]1C | 3.5% | -2.0% | -5.2% | i | 14.9% | -1.5%
Cc1ccc2oc(-c3ccccc3)cc(=O)c2c1 | . | . | ? | . | ? | -3.8%
C=CCn1c(O)c(C(C)=NCc2cccnc2)c(=O)[nH]c1=O | -4.0% | -2.5% | 4.7% | i | 3.5% | 4.0%
C[C@@H]1CC[C@@]2(OC1)O[C@H]1[C@@H](O)[C@H]3[C@@H]4CC[C@H]5C[C@@H](O[C@@H]6O[C@H](CO)[C@H](O[C@@H]7O[C@H](CO)[C@@H](O)[C@H](O[C@@H]8OC[C@@H](O)[C@H](O)[C@H]8O)[C@H]7O[C@@H]7O[C@H](CO)[C@@H](O)[C@H](O[C@@H]8O[C@H](CO)[C@@H](O)[C@H](O)[C@H]8O)[C@H]7O)[C@H](O)[C@H]6O)[C@H](O)C[C@]5(C)[C@H]4CC[C@]3(C)[C@H]1[C@@H]2C | 77.6% | 7.8% | 3.5%[1.84 µM] | i | 12.6µM* | 31.6µM*
Cc1ccc(Cl)cc1NC(=O)NCc1cccn1Cc1ccc(F)cc1 | . | . | ? | . | 10µM* | .
Cc1nnc(NC(=O)c2cccn(Cc3cccc(Cl)c3)c2=O)s1 | . | . | -1.9% | . | 2.0% | .
O=c1ccc2cc(O[C@@H]3O[C@@H](CO)[C@@H](O)[C@@H](O)[C@H]3O)c(O)cc2o1 | ? | -7.6% | . | i | . | .
CCCN1CCc2cc(O)cc3c2[C@H]1Cc1ccc(O)c(O)c1-3 | 25.1µM* | -4.0% | -23.1% | i | ? | ?
